Assay outcomes as filed in PubChem.
This is a sample that favours compounds with a hit; in the whole collection about 3.1% have one here.
Vif-A3G inh – inhibitors of Vif-APOBEC3G interaction; HeLa A3G-eYFP + Vif (tagged APOBEC3G with the HIV-1 protein that degrades it), YFP fluorescence, overnight; Potency, µM (top dose mostly 46.1 µM), for the others: at the highest dose activity, negative = active, most hits filed as inhibitors; 410,000 tested, 0.076% active; AID 602310; note: potency is the fitted concentration of half-maximal effect; % is set by controls: 0 for no effect and ±100 for the full control effect; nearly all actives have a fitted effect of over 60% in size
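Read-out is eYFP fluorescence (Ex 488/Em 500-530) from Vif-expressing HeLa A3G-eYFP cells; more signal means A3G escaped Vif-mediated degradation. Cells plated overnight, compound pinned in, incubated overnight at 37 deg C.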
Vif-APOBEC3F blk – inhibitors of Vif-A3F interaction; Potency, µM (series often up to 46.1 µM), inactives show at the top dose activity, negative = active; HeLa A3F-eYFP + Vif (tagged APOBEC3F with the HIV-1 protein that degrades it), YFP fluorescence increase; AID 602313; 390,000 tested, 0.2% active; note: potency is the fitted concentration of half-maximal effect; % of control where 0% means no effect; nearly all actives have a fitted effect of over 65% in size
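Fluorescence increase (Ex 488/Em 500-530) after overnight compound treatment at 37 deg C flags inhibition of Vif-driven A3F-eYFP loss in stable HeLa A3F-eYFP/Vif cells seeded overnight beforehand.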
VDR inhibitor – blocks the human vitamin D receptor. 400,000 tested, 0.93% active. Potency, µM, for inactives: max response, negative = inhibition, most hits filed as inhibitors. VDR-SRC2-3 peptide fluorescence polarization, 2 h; note: potency is the fitted concentration of half-maximal effect; % is set by controls: 0 for no effect and ±100 for the full control effect
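Fluorescence polarization assay of small-molecule disruption of VDR binding to coregulator peptide SRC2-3. Compounds and controls pin-transferred, then read after 2 h incubation at ambient room temperature.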
TSHR antag – blocks TSH signaling through the human TSH receptor. P16473. TSHR-expressing cells, TSH-stimulated cAMP HTRF, 2 h; stronger effect = lower value. activity change, negative = inhibition, % at 11.5 µM. 330,000 tested, 0.2% active. AID 504810;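 active = activity change below a set negative limit, meaning inhibition stronger than a set level, cut at about -70% in these data; inconclusive = activity change between two set negative limits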; note: % is set by controls: 0 for no effect and ±100 for the full control effect
Target sequence (P16473 whole entry, looked up): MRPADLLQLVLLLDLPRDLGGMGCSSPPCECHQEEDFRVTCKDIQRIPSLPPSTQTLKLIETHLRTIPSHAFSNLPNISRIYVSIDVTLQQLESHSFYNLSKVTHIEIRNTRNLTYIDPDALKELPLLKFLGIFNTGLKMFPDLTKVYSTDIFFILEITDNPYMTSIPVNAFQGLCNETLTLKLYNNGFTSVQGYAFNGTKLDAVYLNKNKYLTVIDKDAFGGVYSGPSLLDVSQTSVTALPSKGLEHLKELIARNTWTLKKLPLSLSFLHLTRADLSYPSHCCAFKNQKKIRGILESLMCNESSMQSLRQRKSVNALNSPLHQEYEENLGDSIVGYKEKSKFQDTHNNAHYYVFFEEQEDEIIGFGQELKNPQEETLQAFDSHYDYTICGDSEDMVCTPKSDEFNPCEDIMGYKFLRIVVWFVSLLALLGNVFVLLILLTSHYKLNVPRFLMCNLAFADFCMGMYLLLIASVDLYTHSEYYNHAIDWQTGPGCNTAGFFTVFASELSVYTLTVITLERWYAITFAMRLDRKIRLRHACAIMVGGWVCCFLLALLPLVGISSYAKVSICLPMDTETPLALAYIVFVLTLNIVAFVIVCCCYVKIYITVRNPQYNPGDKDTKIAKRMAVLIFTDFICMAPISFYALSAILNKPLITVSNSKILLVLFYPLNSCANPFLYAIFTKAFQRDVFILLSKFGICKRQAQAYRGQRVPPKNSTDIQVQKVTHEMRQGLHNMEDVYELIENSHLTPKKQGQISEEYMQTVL
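TSHR-expressing cells were treated with compounds, then stimulated with TSH at EC80 (4nM final) for 2 hours at 37 deg C. Cellular cAMP was measured by HTRF competition between lysate cAMP and cAMP-d2 for a cryptate-labelled anti-cAMP antibody.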
PLK1 PBD inh – blocks phosphopeptide binding to human PLK1 polo-box domain; P53350; Plk1 PBD binding of FITC phosphopeptide, fluorescence polarization; Potency, µM, without a hit: max response, negative = inhibition, most hits filed as inhibitors; 360,000 tested, 2.8% active; AID 720504; note: potency is the fitted concentration of half-maximal effect; series mostly up to about 57 µM; % is set by controls: 0 for no effect and ±100 for the full control effect; nearly all actives have a fitted effect of over 65% in size
An asterisk follows results filed as active; u = inconclusive; x = not tested or not shown. Unless noted, calls come from the whole dose curve; as a rule, active = well fitted curve in the direction sought with a large enough effect; inconclusive = small, poorly fitted or top-dose-only effect, or another doubt; inactive = no such curve, though single readings can be large; an effect the other way counts as inactive or inconclusive.

SMILES	Vif-A3G inh	Vif-APOBEC3F blk	VDR inhibitor	TSHR antag	PLK1 PBD inh
Cc1ccc(-n2nc(-c3ccc(F)cc3)c3cnc4cc5c(cc4c32)OCO5)cc1C	0%	5%	1%	x	x
Cc1cc(C)c2nc(-c3ccccn3)cc(C(=O)Nc3ccc(S(=O)(=O)Nc4onc(C)c4C)cc3)c2c1	0%	6%	-7%	-8	6.7µM*
CCOC(=O)c1c(NC(=O)c2ccccc2Cl)sc2c1CCCC2	-20%	u	12%	x	x
O=C(COc1ccc(Cl)cc1Cl)OCC(=O)N1CCCc2ccccc21	-7%	2%	13%	-10	0%
Cc1ccc(S(=O)(=O)N2[C@@H](c3ccc(Br)cc3)C(C(=O)O)=CC[C@H]2c2ccc(C(C)C)cc2)cc1	3%	6%	u	-1	30µM*
CC1CCC(C(C)C)C(P(=O)(c2ccccc2)c2ccccc2)C1 (stereo not drawn)	x	x	1%	x	x
CC(=O)Nc1sc(NC(=O)c2ccccc2)nc1-c1cccs1	-4%	-3%	-10%	-2	-5%
Cc1ccc(CNC(=O)CCS(=O)(=O)c2ccc(Br)cc2)cc1	-1%	2%	-15%	9	17µM*
COc1ccc(N2C(S)=C(C#N)C(=O)NC2c2ccco2)cc1 (stereo not drawn)	4%	-21%	40µM*	7	u
C=C1c2cccc(OC)c2O[C@H](C(=O)OCC)[C@@H]1CC(CC)CCCC (stereo partly drawn)	0%	u	14%	-15	-5%
Cc1ccc(S(=O)(=O)N2[C@@H](c3ccc(Cl)c(Cl)c3)C(C(=O)O)=C[C@H]2CC2CCCC2)cc1	-4%	-5%	-28%	3	21µM*
CC(=O)Nc1ccc(S(=O)(=O)Nc2cc(Cl)ccc2N2CCOCC2)cc1	-3%	2%	2%	-3	-2%
Cc1cc(-c2nnc3sc(C4CCCCC4)nn23)n[nH]1	0%	-12%	-14%	1	27µM*
CN(C)NC(=S)NC(=O)C12CC3CC(CC(C3)C1)C2	6%	-12%	u	9	-11%
CCN(CC(=O)Nc1ccccc1OC)C(=O)c1ccc(N(C)S(=O)(=O)c2ccc(C)cc2)cc1	-1%	-5%	2%	-12	0%
O=C(O)CSc1c(O)c2ccccc2[nH]c1=O	2%	-1%	-24%	-7	21µM*
N#C/C(=C\c1ccc(O)c([N+](=O)[O-])c1)c1nc2ccccc2s1	-1%	3%	u	u	24µM*
Cc1nn(-c2ccccc2)c2nc(=O)n(-c3ccccc3)cc12	-8%	7%	u	-8	3µM*
CC(=O)c1ccc(NS(=O)(=O)c2ccc(N/C=C/C(=O)c3ccc(F)cc3)cc2)cc1	1%	u	-25%	-4	17µM*
Cc1nc(SCC(=O)c2ccc(F)cc2)n[nH]1	-2%	-7%	71µM*	6	27µM*
CCOC(=O)c1c(C)oc2c1c(C(c1ccccc1)N1CCOCC1)c(O)c1ccccc12 (stereo not drawn)	0%	-8%	-14%	-1	-23%
O=C(Cn1nnc2ccccc2c1=O)N[C@@H](Cc1c[nH]c2ccccc12)C(=O)O	1%	-7%	1%	4	-1%
N#CC1=C(N)Oc2n[nH]c(-c3cccs3)c2C1c1ccoc1 (stereo not drawn)	-3%	-4%	-24%	-5	3.8µM*
COC(=O)c1ccc(NC(=O)c2nc(S(=O)(=O)Cc3ccccc3F)ncc2Cl)cc1	-29%	x	x	x	x
CC[N+]1(CC(=O)c2ccc(OC)cc2)CCCCC1	2%	x	x	x	x
O=C(O)c1cc(O)c2c(c1)[C@H]([C@H]1c3cc(C(=O)O)cc(O)c3C(=O)c3c(O[C@@H]4O[C@H](CO)[C@@H](O)[C@H](O)[C@H]4O)cccc31)c1cccc(OC3O[C@H](CO)[C@@H](O)[C@H](O)[C@H]3O)c1C2=O (stereo partly drawn)	1%	-1%	u	x	1.7µM*
O=C(O)c1cc2cccc([N+](=O)[O-])c2[nH]1	0%	x	x	x	x
O=C(CCNC(=O)c1ccco1)Nc1ccc(Cl)cc1	-1%	13%	-15%	-1	30µM*
CC(C)NCCCCOc1cccc(Br)c1	0%	10%	u	-3	19µM*
CC(=O)Nc1ccc(S(=O)(=O)N2CCN(CCc3ccccc3)CC2)cc1	0%	-4%	-19%	-7	2%
